Assay outcomes: PubChem, National Center for Advancing Translational Sciences (NCATS)
Sampled rows, rich in hits. Any-hit rate of the full collection: about 10%.
L3MBTL1 block – inhibitors of human L3MBTL1 | AID 485360 | Q9Y468 | actives 0.66% (n = 230,000) | Potency, µM (doses to about 57.1 µM), without a hit: top-dose activity, negative = inhibition, actives largely listed as inhibitors | AlphaScreen L3MBTL1–H3K9me1 peptide binding; also: % is scaled to controls: 0 for no effect and ±100 for the full control effect; nearly all actives have a fitted effect of over 60% in size
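AlphaScreen assay: L3MBTL1 (50 nM final) was preincubated 30 min at room temperature with biotinylated H3(1-15)K9me1 peptide (75 nM final), then 30 min with library compounds; streptavidin donor and nickel chelate acceptor beads (10 ug/mL final) added, 30 min dark.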
BAZ2B block – BAZ2B (human) inhibition. AlphaScreen BAZ2B-H3K14Ac peptide displacement. Potency, µM (top dose mostly 114 µM), for inactives: top-dose activity change, negative = inhibition, usual class: inhibitors. actives 4.4% (n = 360,000). Q9UIF8; also: % is scaled to controls: 0 for no effect and ±100 for the full control effect; nearly all actives have a fitted effect of over 60% in size
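Protein-peptide AlphaScreen: BAZ2B 50 nM, b-H3K14Ac 50 nM, 1x PBS pH 7.4 + 0.01% Tween-20. Preincubation 30 min RT; cpd 30 min RT (top 110 uM); beads 20 min RT, light-protected.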
GLS inh – blocks human kidney-isoform glutaminase activity. actives 0.21% (n = 410,000). GLS enzymatic activity, qHTS titration. Potency, µM (titrated, usually from 45.5 µM), without a hit: at the highest dose activity change, negative = inhibition, most hits filed as inhibitors. O94925; also: % is scaled to controls: 0 for no effect and ±100 for the full control effect
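Human kidney-isoform GLS in 45 mM KH2PO4 pH 8.2, 0.02% Tween-20, with compound, started with 1mM L-Glutamine (added stock). Glutamate oxidase/HRP/Amplex red coupled fluorescence read at start and after 30 min at RT.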
G9a inh – G9a (human) methyltransferase inhibition; G9a H3K9 monomethylation, AlphaScreen, 2 h; Potency, µM (titrated, usually from 102 µM), for inactives: top-dose activity, negative = inhibition, usual class: inhibitors; actives 8.8% (n = 350,000); AID 504332; also: % is scaled to controls: 0 for no effect and ±100 for the full control effect; nearly all actives have a fitted effect of over 75% in size
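Enzyme 20 nM + cpd, 15 min RT; add b-H3K9 pep 500 nM / SAM 20 uM; 2 h RT; anti-H3K9me1 Ab 0.5 ug/mL + SA donor / anti-rabbit acceptor beads 20 ug/mL each, 10 min; AlphaScreen read.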
JMJD2A Tudor inh – inhibitors of human JMJD2A Tudor domain | AlphaScreen JMJD2A-Tudor / H3K4me3 peptide binding | Potency, µM (series often up to 114 µM), without a hit: top-dose activity change, negative = inhibition, actives largely listed as inhibitors | O75164 | actives 4.4% (n = 390,000); also: % is scaled to controls: 0 for no effect and ±100 for the full control effect; nearly all actives have a fitted effect of over 50% in size
Target sequence (O75164 whole entry, looked up, the tested form may be a part): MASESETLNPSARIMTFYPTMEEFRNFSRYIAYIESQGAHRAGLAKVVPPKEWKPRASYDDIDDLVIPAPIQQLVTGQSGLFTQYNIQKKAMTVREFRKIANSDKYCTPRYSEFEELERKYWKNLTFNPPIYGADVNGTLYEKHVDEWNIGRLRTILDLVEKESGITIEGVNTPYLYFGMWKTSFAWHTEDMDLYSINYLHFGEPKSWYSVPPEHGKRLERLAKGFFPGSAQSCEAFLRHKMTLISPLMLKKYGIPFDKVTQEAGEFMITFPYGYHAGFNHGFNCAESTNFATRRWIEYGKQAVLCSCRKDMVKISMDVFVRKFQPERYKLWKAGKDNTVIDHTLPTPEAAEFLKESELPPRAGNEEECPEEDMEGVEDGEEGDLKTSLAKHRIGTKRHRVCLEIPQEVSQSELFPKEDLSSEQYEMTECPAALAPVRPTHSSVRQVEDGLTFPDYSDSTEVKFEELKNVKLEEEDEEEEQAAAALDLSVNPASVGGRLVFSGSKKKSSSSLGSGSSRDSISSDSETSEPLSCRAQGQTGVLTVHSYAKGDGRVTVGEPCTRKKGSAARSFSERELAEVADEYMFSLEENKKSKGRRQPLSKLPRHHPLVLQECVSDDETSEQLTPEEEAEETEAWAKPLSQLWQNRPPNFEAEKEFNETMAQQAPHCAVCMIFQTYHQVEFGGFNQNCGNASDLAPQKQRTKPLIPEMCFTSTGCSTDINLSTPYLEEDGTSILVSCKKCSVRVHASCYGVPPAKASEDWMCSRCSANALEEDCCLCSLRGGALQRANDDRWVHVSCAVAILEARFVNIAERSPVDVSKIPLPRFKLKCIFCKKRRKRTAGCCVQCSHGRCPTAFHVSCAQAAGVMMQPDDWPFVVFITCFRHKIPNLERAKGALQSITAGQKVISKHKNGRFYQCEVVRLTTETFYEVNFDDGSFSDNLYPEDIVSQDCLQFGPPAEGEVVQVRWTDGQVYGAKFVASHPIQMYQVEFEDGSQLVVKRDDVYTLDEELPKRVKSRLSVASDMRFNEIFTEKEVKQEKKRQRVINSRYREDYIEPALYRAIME
HP1b chromo inh – HP1-beta chromodomain-methylated histone interaction inhibition. Potency, µM (series often up to 114 µM), for inactives: at the top dose activity change, negative = inhibition, usual class: inhibitors. P83916. actives 0.56% (n = 390,000). AlphaScreen HP1-beta / biotin-H3K9me3 peptide binding; also: nearly all actives have a fitted effect of over 70% in size
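AlphaScreen: HP1-beta (50 nM) preformed 30 min with biotin-H3(1-18)K9me3 peptide (50 nM) in PBS pH 7.4, 0.01% Tween-20. Compound added for 30 min at RT, then streptavidin donor/nickel chelate acceptor beads (10 ug/mL) for 30 min.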
An asterisk follows results filed as active; ? = inconclusive; . = not tested or not shown; [ ] = another dose, or the depositor's remark. Calls follow the shape of the dose curve; as a rule, active = well fitted curve in the direction sought with a large enough effect; inconclusive = small, poorly fitted or top-dose-only effect, or another doubt; inactive = no such curve, though single readings can be large; an effect the other way counts as inactive or inconclusive. Potency is read from the fitted curve at half-maximal effect.

SMILES | L3MBTL1 block | BAZ2B block | GLS inh | G9a inh | JMJD2A Tudor inh | HP1b chromo inh
COc1n[nH]c(C(=O)NCc2ccccc2)c1[N+](=O)[O-] | -0.6% | -21.3% | -4.5% | 56.2µM* | -12.1% | 60.5%
CSCCOC(=O)C1=C(C)NC(=O)NC1c1ccc2c(c1)OCO2 (configuration not stated) | -6.1% | -9.5% | -9.9% | . | -9.6% | 19.4%
CCC(C(=O)N1CCN(c2ccccc2F)CC1)n1nc(C)c2sc3ccccc3c2c1=O (configuration not stated) | . | -0.9% | -3.6% | -9.7%[59 µM] | 6.3% | 32.0%
Cc1nn(C)c(C)c1S(=O)(=O)N(CC(=O)NCCc1ccc(Cl)cc1)c1ccc(C(C)C)cc1 | . | -16.7% | 2.3% | 1.4%[59 µM] | -24.5% | 50.6%
COc1ccc(C(=O)N2CCN(Cc3ccccc3[N+](=O)[O-])CC2)cc1 | 1.3% | 50.1µM* | 1.1% | 15.8µM* | 22.4µM* | ?
Cc1cc(NC(=O)c2cccn2-c2nnc(N3CCCCC3)s2)ccc1Br | . | 70.8µM* | 3.1% | -24.1%[59 µM] | ? | 8.1%
CCc1nnc(NC(=O)C2CCCN(C(=O)c3ccoc3)C2)s1 (configuration not stated) | . | . | . | . | -15.6% | 33.7%
COc1cc2[nH]c(=S)nc(NCCc3ccc(S(N)(=O)=O)cc3)c2cc1OC | -6.0% | -23.9% | -8.6% | 12.6µM* | -15.2% | 116.0%
CC[N+]1(CC(O)COC2CC(C)CC(C)(C)C2)CCOCC1 (configuration not stated) | . | -17.4% | -0.4% | -41.3%[12.7 µM] | 20µM* | 31.1%
CC(C)(C)c1nnc(NC(=O)c2ccc3c(c2)OCO3)s1 | . | -30.3% | 48.5% | 3.55µM* | 89.1µM* | ?
CN(C)CCCNCCCNC(=O)/C=N/O | . | -5.9% | -1.4% | 31.6µM* | ? | 11.8%
CC(C)=NNc1nc2c(c(=O)[nH]c(=O)n2C)n1CCc1ccccc1 | -10.1% | ? | -1.1% | 44.7µM* | -33.1% | ?
Cn1nnc(NC(=S)NC(=O)c2ccco2)n1 | 50.9% | ? | 19.9% | 7.94µM* | ? | ?
Cc1cccc(NC2SC(=O)NC2=O)c1 (configuration not stated) | 3.9% | ? | 1.8% | 50.1µM* | ? | -0.1%
CCNC(=O)CC1C(=O)N(c2ccccc2)C(=O)N1Cc1ccc(F)cc1 (configuration not stated) | . | -2.8% | 7.4% | -1.1%[59 µM] | -15.2% | 25.4%
Cc1ccc(S(=O)(=O)Nc2ccc3nc(-c4cccn4C)[nH]c3c2)cc1 | ? | 39.8µM* | -34.6% | -25.1%[12.7 µM] | 15.8µM* | 44.7µM*
CC(=O)C1=C(O)C(=O)N(c2ccc(O)cc2)C1c1cccc(F)c1 (configuration not stated) | . | 4.7% | 18.4% | -20.2% | -16.4% | 17.3%
CCOC(=O)C1CCN(C/C=C/c2ccccc2[N+](=O)[O-])CC1 | 1.9% | ? | -7.1% | . | 2.24µM* | -16.3%
BrC(=C\c1ccccc1)/C=N/Nc1ccc2nncn2n1 | . | 44.7µM* | -3.0% | . | ? | -27.8%
COc1ccccc1NC(=O)c1cc2ccc(O)cc2o/c1=N\O | -2.7% | -10.0% | -6.8% | ? | ? | 52.2%
Cc1ccc(/C(O)=C2/C(=O)C(=O)N(c3ccccn3)C2c2cccc([N+](=O)[O-])c2)cc1 (configuration not stated) | . | -36.7% | 1.0% | 35.5µM* | -21.0% | 2.6%
O=S(=O)(NC1=NCCCCC1)c1ccccc1Cl | 8.3% | 2.1% | -3.0% | 4.7% | -2.7% | 44.3%
Cc1c(CCC(=O)NCCc2ccccc2F)c(=O)oc2cc(O)ccc12 | . | -4.7% | 42.7% | -4.6%[59 µM] | -14.6% | 12.7%
O=C1/C(=C/c2ccc(N3CCOCC3)o2)SC(=Nc2ccccc2)N1CCc1c[nH]c2ccccc12 | -13.8% | ? | ? | ? | ? | -38.3%
CC(=O)Nc1ccc(S(=O)(=O)Oc2ccc(C(=S)N3CCC(O)CC3)cc2)cc1 | -4.0% | -6.4% | -11.7% | 17.8µM* | -10.3% | -10.7%
SMILES | L3MBTL1 block | BAZ2B block | GLS inh | G9a inh | JMJD2A Tudor inh | HP1b chromo inh
Cc1nn(C)c2c1c(C(F)(F)F)cc(=O)n2CC(=O)N1CCCCC1C (configuration not stated) | . | -3.4% | -12.2% | 9.9%[59 µM] | -17.3% | -12.4%
O=C(Cn1c(=O)n(-c2cccc(C(F)(F)F)c2)c(=O)c2sccc21)NCC1CCCO1 (configuration not stated) | . | -0.8% | 1.5% | 7.5% | 39.8µM* | 8.8%
CSCC[C@H](NC(=O)c1ccc(Cl)c(S(=O)(=O)N2CCCC2)c1)c1nc2ccccc2[nH]1 | -22.1% | ? | -12.2% | 35.5µM* | -25.8% | 4.6%
CCCCCCCCCCCCCCCC(=O)OC(C)C | . | . | 7.1% | 19.8%[59 µM] | . | .
Cc1ccc2nc(NC(=O)CN(C)S(=O)(=O)c3ccc(Br)s3)sc2c1 | . | -22.9% | 5.7% | -5.3%[12.7 µM] | -22.9% | 19.0%
COc1ccc(C(=O)Nc2nc3c(s2)Cc2c(Br)ccc(OC)c2-3)cc1OC | . | -3.7% | 7.0% | -7.3%[59 µM] | -25.5% | 7.6%
N#Cc1nc(-c2ccco2)oc1N1CCN(C(c2ccccc2)c2ccccc2)CC1 | . | ? | -1.1% | ? | -35.5% | ?
O=C(COc1ccccc1F)Nc1nnc(SCc2cc(=O)n3ccccc3n2)s1 | . | -0.6% | 6.9% | 14.1%[59 µM] | -11.4% | 17.6%[57 µM]
COc1cc(OC)c2c(c1)C(=O)OC2c1cc(OC)c(OC)cc1C (configuration not stated) | . | . | . | . | -13.5% | 10.4%
c1coc(CNc2nc(-c3ccncc3)cs2)c1 | -4.6% | -10.9% | 20.5% | -24.2%[59 µM] | ? | -30.4%
Cc1ccc(-c2nc3cnccn3c2Nc2ccc(C(C)C)cc2)o1 | . | . | . | . | 44.7µM* | ?
CCOc1ccc(N(C(=O)c2ccccc2F)S(=O)(=O)c2ccc3c(c2)n(C)c(=O)n3C)cc1 | . | -4.7% | -6.9% | -0.6%[59 µM] | -12.6% | 27.7%
COc1ccccc1C(=O)N1CCC(N2CCN(c3ccccc3OC)CC2)CC1 | -6.4% | 50.1µM* | -4.2% | 7.94µM* | 17.8µM* | ?
CCOc1ccc(N2C(=O)CC(N3CCN(C(=O)CN4CCCC4)CC3)C2=O)cc1 (configuration not stated) | 1.9% | -24.2% | -0.5% | ? | -11.0% | 33.8%
CC(=NNC(=S)N(Cc1ccccn1)Cc1ccccn1)c1cnccn1 | . | . | 2.5% | . | 17.8µM* | ?
Cc1ccc(Nc2nc(N)nc(CN3CCN(Cc4ccc5c(c4)OCO5)CC3)n2)cc1 | -8.3% | 56.2µM* | 0.6% | 12.0%[12.7 µM] | ? | -9.2%
Cc1ccc2c(c1)c1c(c(=O)n(-c3ccccc3C)c(=O)n1Cc1cccc(F)c1)n2C | . | -25.2% | 7.1% | -25.4%[59 µM] | -12.8% | 45.3%
COc1ccc(NC(=O)CN2C(=O)/C(=C3\SC(=S)N(CCC(=O)O)C3=O)c3ccccc32)cc1 | . | -32.8% | -17.6% | 5.0% | ? | -0.3%
